The text below walks through data of PubChem BioAssay AID720582 (The Scripps Research Institute Molecular Screening Center, 2013).

The whole screen tested about 370,000 compounds, of which about 2,300 (0.62%) were called active. This excerpt belongs to a sample that is enriched for actives. A number with no mark means an inactive call.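 The calls were made as follows: active = inhibition above a per-campaign cutoff equal to the mean of compounds falling between control-based bounds plus 3 SD (cut at about 20% in these data); inactive = the rest.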

This test deals with Disintegrin and metalloproteinase domain-containing protein 10 (Homo sapiens) (UniProt O14672). Nature of the test: human ADAM10 inhibitors, primary screen, biochemical, QFRET, HTS (AID 720582).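 Also: 0% = DMSO wells while the 100% control is not disclosed.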 Conditions: recombinant ADAM10, EDANS/DABCYL FRET peptide cleavage, 3 h; at 7 µM; active compounds read high.
Chain of Disintegrin and metalloproteinase domain-containing protein 10 (Homo sapiens) (O14672 214-748 limits assumed): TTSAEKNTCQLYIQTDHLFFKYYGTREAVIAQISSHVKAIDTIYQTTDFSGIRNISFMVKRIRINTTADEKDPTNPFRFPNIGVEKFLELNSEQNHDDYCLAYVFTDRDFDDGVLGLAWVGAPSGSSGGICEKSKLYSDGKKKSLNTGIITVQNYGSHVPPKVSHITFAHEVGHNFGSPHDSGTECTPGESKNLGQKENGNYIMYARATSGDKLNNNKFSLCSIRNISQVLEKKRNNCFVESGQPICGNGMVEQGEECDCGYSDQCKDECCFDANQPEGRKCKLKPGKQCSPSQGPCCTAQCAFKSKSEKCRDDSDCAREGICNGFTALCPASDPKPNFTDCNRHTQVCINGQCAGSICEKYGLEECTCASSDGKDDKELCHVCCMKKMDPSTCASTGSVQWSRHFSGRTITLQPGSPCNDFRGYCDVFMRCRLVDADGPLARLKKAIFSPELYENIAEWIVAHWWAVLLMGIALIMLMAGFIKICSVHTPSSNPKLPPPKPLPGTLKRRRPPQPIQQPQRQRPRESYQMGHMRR
Regarding `CC(C)(C)OC(=O)NCc1cc(F)ccc1/C=C/S(=O)(=O)NCCc1ccccc1`, the inhibition was 11.5%.

Turning to `COc1ccccc1CC1(C)C(=O)Nc2ccc(OC(F)(F)F)cc21` (stereo not drawn), the inhibition is 22.6% (active).

For the compound `O=C(CSc1nnc(-c2cccc(Cl)c2)n1Cc1ccco1)Nc1ccc(OCc2ccccc2)cc1`, the inhibition is 7.99%.

Turning to `Cc1sc2nc(SCC(=O)c3ccc(O)c(O)c3)n(Cc3ccco3)c(=O)c2c1C`, the inhibition is 15.9%.

For `COc1cccc(CNC(=O)CNS(=O)(=O)c2ccc3nc(C)sc3c2)c1OC`, the inhibition is 4.07%.

For the compound `COC(=O)C1CN(Cc2ccc(F)cc2)CCS(=O)(=O)N1Cc1ccc(Cl)cc1` (stereo not drawn), the inhibition was -0.23%.

Consider `CN1[C@H](Cc2ccccc2)COc2cccc(N3CCSCC3)c2S1(=O)=O`, for which the inhibition is -1.57%.

Consider `Cc1ccc(CC(=O)Nc2ccc(S(=O)(=O)N3CCOCC3)cc2)cc1C`, for which the inhibition is 9.05%.

With `COc1cc(/C=N/n2c(C)n[nH]c2=S)ccc1OCc1ccccc1`, the inhibition is 20.3% (active).

Turning to `CCOC(=O)[C@]12CCCCC/C=C\1N(Cc1ccc(OC)cc1)C(=O)[C@H]2CC(=O)N1CCOCC1`, the inhibition was 3.26%.

Turning to `CC(CCN1CCC(C(O)(c2ccccc2)c2ccccc2)CC1)Oc1ccc(Cl)cc1` (stereo not drawn), the inhibition is 6%.

Turning to `O=C(NCCCc1ccccc1)[C@H](Cc1ccccc1)NC1(C(=O)NCCc2c[nH]c3ccccc23)CCC1`, the inhibition was 10.8%.

In the case of `CC(NC(=O)COc1ccccc1)C(=O)NC1=NCCS1` (stereo not drawn), the inhibition was -1.01%.

Turning to `C=C(C)C#CC(Cc1ccccc1)N(CC1CC1)/C(N)=N/C(=O)OCc1ccccc1` (stereo not drawn), the inhibition was -71.4%.

With `FC(F)(F)c1cccc(Cn2ccc3ccc(-c4ccc5ccn(Cc6ccccc6)c5c4)cc32)c1`, the inhibition is -38.5%.

As to `Cc1ccc(OCc2nc(C#N)c(N3CCCC3)o2)cc1`, the inhibition was -0.05%.

Turning to `CCOc1cc(/C=N/NC(=O)c2cc(-c3ccccc3)nc3ccccc23)ccc1O`, the inhibition is 22.1% (active).

With `COC(=O)C1CN(CC(C)C)CCS(=O)(=O)N1Cc1ccc(C)cc1` (stereo not drawn), the inhibition was -14.6%.

`CCCC(O)(CCC)C(=O)NN(C(=O)CCl)c1cccc(C)c1`: the inhibition is -8.56%.

`COc1cccc(CSc2nnc(-c3cccnc3)n2Cc2ccccc2)c1`: the inhibition is -11.6%.

In the case of `Cc1cc(C)cc(NC(=O)N2CCC(N(C)CCC(C)C)CC2)c1`, the inhibition is 3.06%.

`O=C(CN(CC1CCCO1)C(=O)CNS(=O)(=O)c1ccc(Cl)cc1)NCc1ccccc1` (stereo not drawn): the inhibition was 3.32%.

With `Cc1cccc(NC(=O)C[C@H]2CC[C@H]3[C@@H](COc4ccc(NC(=O)Nc5ccccc5)cc4C(=O)N3C)O2)c1`, the inhibition was 5.56%.

The inhibition is the drop in the measured response relative to a control, in per cent.
